Four compounds from PubChem BioAssay (EPA / NIEHS) can be followed below.

Assay [1] is described as follows: ATG_PXRE_CIS: Attagene CIS-FACTORIAL HepG2 Assay for human Pregnane X Receptor Element (PXRE) (AID 2282957). The following applies: HepG2 Attagene CIS-FACTORIAL PXRE reporter, mRNA; actives raise or lower the signal. An outline of the steps:
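HepG2 cells transiently transfected with cis-regulated multiple reporter transcription units; endogenous factor activity measured as reporter mRNA 24 h after dosing. RT-PCR, fluorescent primer extension, HpaI digestion, capillary electrophoresis; bidirectional fit versus DMSO baseline.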

Assay [2] is described as follows: ATG_PPRE_CIS: Attagene CIS-FACTORIAL HepG2 Assay for human Peroxisome Proliferator-activated Response Element (PPRE) (AID 2282958). Particulars: HepG2 PPRE cis-element reporter, Attagene transcription factor profiling; actives raise or lower the signal. An outline of the steps: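 HepG2, transient MRTU transfection (cis promoter elements, endogenous TFs). 24 h dosing. RNA → oligo(dT) RT → PCR → 6-FAM primer extension → HpaI digest → CE. Bidirectional fit vs DMSO.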

The nature of assay [3]: ATG_RORE_CIS: Attagene CIS-FACTORIAL HepG2 Assay for human RAR-related Orphan Receptor Element (RORE) (AID 2282959). Particulars: HepG2 Attagene cis-factorial RORE reporter, mRNA; actives raise or lower the signal. The method in brief: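 Transient MRTU transfection of human HepG2 liver cells (FuGene 6); 24 h compound exposure; TriZol RNA, oligo(dT) RT, PCR, FAM labeling, HpaI cut, CE fragment analysis. DMSO = negative control/baseline.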

Assay [4] can be described thus: ATG_Sox_CIS: Attagene CIS-FACTORIAL HepG2 Assay for human SRY-box transcription factor (SOX) (AID 2282960). Particulars: HepG2 Attagene cis-factorial SOX reporter, mRNA; actives raise or lower the signal. An outline of the steps:
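Endogenous factor activity in human liver HepG2 cells carrying transfected cis-regulated reporter units. RNA taken 24 h post-dose, reverse-transcribed, PCR-amplified and sized by capillary electrophoresis. Gain or loss of signal fitted relative to DMSO.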

In assay [5] the target is Transcription factor Sp1 (Homo sapiens) (UniProt P08047). Description: ATG_Sp1_CIS: Attagene CIS-FACTORIAL HepG2 Assay for human Specificity Protein 1 (Sp1) (AID 2282961). Particulars: HepG2 Sp1 cis-reporter transcription, actives raise or lower the signal. An outline of the steps: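 Transient MRTU-transfected HepG2, 24 h compound exposure. Total RNA → oligo(dT) RT → PCR of reporter → 6-FAM primer extension → HpaI digest → CE. Endpoint fitted both directions vs DMSO.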

A short description of assay [6]: ATG_SREBP_CIS: Attagene CIS-FACTORIAL HepG2 Assay for human Sterol Regulatory Element Binding (SREBP) (AID 2282962). Particulars: HepG2 Attagene cis-factorial SREBP reporter, mRNA; actives raise or lower the signal. The method in brief: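 Transfected HepG2 (cis-regulated reporter library, endogenous TFs) → compound 24 h → total RNA → oligo(dT) RT → reporter-specific PCR → FAM primer extension, HpaI cut → CE fluorescence. Fit bidirectional vs DMSO.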

The target of assay [7] is Signal transducer and activator of transcription 3 (Homo sapiens) (UniProt P40763). Description: ATG_STAT3_CIS: Attagene CIS-FACTORIAL HepG2 Assay for human Signal Transducer and Activator of Transcription 3 (STAT3) (AID 2282963). The following applies: HepG2, Attagene cis-factorial STAT3 reporter transcription; actives raise or lower the signal. An outline of the steps:
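HepG2 cells transiently transfected with multiple cis-element-driven reporter units report endogenous transcription factor activity. After 24 h compound exposure, reporter mRNA is measured by RT-PCR, 6-FAM labelling, HpaI digestion and capillary electrophoresis. Fitted bidirectionally versus DMSO.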

Assay [8] is described as follows: ATG_TA_CIS: Attagene CIS-FACTORIAL HepG2 Assay for human TA Basal Promoter (AID 2282964). Particulars: HepG2 Attagene CIS-factorial TA basal promoter reporter; actives raise or lower the signal. An outline of the steps:
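Read-out: fluorescent reporter-transcript fragments resolved by capillary electrophoresis after RT-PCR and HpaI digestion. Source: HepG2 cells carrying transiently transfected multi-reporter cis constructs, treated 24 h. Endpoint fitted bidirectionally relative to DMSO.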

Assay [9] can be described thus: ATG_TAL_CIS: Attagene CIS-FACTORIAL HepG2 Assay for human TAL Basal Promoter (AID 2282966).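 Further: background control endpoint measuring basal TAL promoter reporter mRNA not a specific factor.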 Particulars: HepG2 Attagene cis-factorial TAL promoter reporter; actives raise or lower the signal. The method in brief:
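HepG2 cells were transiently transfected with promoter-driven multiplexed reporter units and dosed for 24 h. Reporter mRNA was measured by RT-PCR with capillary electrophoresis fluorescence; bidirectional fits used DMSO as baseline, serving as a background control.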

Assay [10] can be described thus: ATG_TGFb_CIS: Attagene CIS-FACTORIAL HepG2 Assay for human Transforming Growth Factor (TGF) (AID 2282967). Particulars: HepG2 Attagene CIS TGFb reporter, mRNA transcription; actives raise or lower the signal. The method in brief: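 Transient MRTU transfection of HepG2 (FuGene 6). Dose 24 h. TriZol RNA, oligo(dT) RT, PCR, 6-FAM primer extension, HpaI cut, CE. Bidirectional fit, DMSO = baseline.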

The nature of assay [11]: ATG_VDRE_CIS: Attagene CIS-FACTORIAL HepG2 Assay for human Vitamin D Receptor Element (VDRE) (AID 2282968). The following applies: HepG2 VDRE cis-reporter transcription, actives raise or lower the signal. The method in brief:
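Transiently transfected HepG2 cells carrying cis-regulated reporter transcription units were exposed for 24 h. Reporter mRNA was measured by RT-PCR with fluorescent labelling and capillary electrophoresis, and fitted in both directions against DMSO.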

Assay [12] addresses Steroid hormone receptor ERR1 (Homo sapiens) (UniProt P11474). Description: ATG_ERRa_TRANS: Attagene TRANS-FACTORIAL HepG2 Assay for human Estrogen-Related Receptor alpha (ERRa) (AID 2282971; active means hit-call score of the fitted dose curve at least 0.9, where 1 is the maximum). The following applies: HepG2 Attagene TRANS reporter, ERRa transactivation. An outline of the steps:
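HepG2 cells transiently transfected with multiplexed GAL4-UAS reporter units reading chimeric ERRa-Gal4 activity; 24 h compound exposure. Reporter mRNA measured by RT-PCR, 6-FAM labelling, HpaI digest and capillary electrophoresis; gain of signal fitted versus DMSO baseline.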

The target of assay [13] is X-box-binding protein 1 (Homo sapiens) (UniProt P17861). Description: ATG_Xbp1_CIS: Attagene CIS-FACTORIAL HepG2 Assay for human X-box Binding Protein 1 (XBP1) (AID 2282972). The following applies: HepG2 XBP1 cis-element reporter, Attagene multiplex; actives raise or lower the signal. An outline of the steps:
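HepG2, transient MRTU transfection (cis-promoter driven), 24 h compound exposure. Total RNA → oligo(dT) RT → PCR → 6-FAM labeling → HpaI cut → CE. Bidirectional fit vs DMSO.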

Assay [14] is described as follows: ATG_M_19_TRANS: Attagene TRANS-FACTORIAL HepG2 Assay for M19 Transcription Factor (Internal Marker) (AID 2282974; active means hit-call score of the fitted dose curve at least 0.9, where 1 is the maximum). The following applies: HepG2 Attagene TRANS-FACTORIAL M19 internal marker reporter. The method in brief:
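Fluorescence of 6-FAM-labelled reporter cDNA fragments, separated by capillary electrophoresis, served as the readout. These derived from HepG2 cells carrying transfected GAL4-UAS reporter units after 24 h dosing, with DMSO as negative control.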

Assay [15] in a line: ATG_GAL4_TRANS: Attagene TRANS-FACTORIAL HepG2 Assay for GAL4 (Internal Marker) (AID 2282976; active means hit-call score of the fitted dose curve at least 0.9, where 1 is the maximum). Particulars: HepG2 Attagene TRANS GAL4 internal marker reporter. An outline of the steps:
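HepG2 cells transiently transfected with multiplexed GAL4-UAS reporter constructs were dosed for 24 h. Reporter mRNA was measured by RT-PCR, 6-FAM primer extension, HpaI digestion and capillary electrophoresis, and gain of signal was fitted relative to DMSO.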

The nature of assay [16]: ATG_TCF_b_cat_CIS: Attagene CIS-FACTORIAL HepG2 Assay for human T-Cell-Factor with beta-catenin (TCF/b-cat) (AID 2282965). The following applies: HepG2 TCF/beta-catenin cis-reporter transcription, actives raise or lower the signal. An outline of the steps:
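HepG2, transient MRTU transfection, cis-element-driven reporters (endogenous TFs). 24 h compound exposure. Readout: reporter mRNA by RT-PCR + 6-FAM primer extension, HpaI digest, capillary electrophoresis. Gain/loss fit vs DMSO baseline.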

The target in assay [17] is Estrogen receptor (Homo sapiens) (UniProt P03372). Description: ATG_ERa_TRANS: Attagene TRANS-FACTORIAL HepG2 Assay for human Estrogen Receptor alpha (ERa) (AID 2282970; active means hit-call score of the fitted dose curve at least 0.9, where 1 is the maximum). The following applies: HepG2 Attagene TRANS ERa GAL4 reporter, mRNA. An outline of the steps: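 HepG2 cells transiently transfected with multiplexed GAL4-UAS reporter units; ERa activity read via exogenous chimeric NR-Gal4 protein. After 24 hour compound exposure, reporter mRNA measured by RT-PCR with 6-FAM labelling and capillary electrophoresis; gain-of-signal fitted relative to DMSO.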

Usually AC50 stands for the midpoint of the concentration-response curve, whichever way the signal moves.

Results filed as inconclusive are left out. Calls of active or inactive are those of the source. How the source made its calls, unless noted: active means hit-call score of the fitted dose curve at least 0.9, where 1 is the maximum; inactive means score below 0.9.

Chain of X-box-binding protein 1 (Homo sapiens) (P17861 whole entry, looked up): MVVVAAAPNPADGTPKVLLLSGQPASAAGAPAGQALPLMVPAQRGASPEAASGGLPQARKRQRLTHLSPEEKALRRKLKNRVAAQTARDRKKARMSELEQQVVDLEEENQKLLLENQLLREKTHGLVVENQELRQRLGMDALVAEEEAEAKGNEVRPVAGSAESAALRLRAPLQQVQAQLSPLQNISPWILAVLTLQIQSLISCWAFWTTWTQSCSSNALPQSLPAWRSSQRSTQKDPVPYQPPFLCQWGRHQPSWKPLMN
Chain of Signal transducer and activator of transcription 3 (Homo sapiens) (P40763 whole entry, looked up): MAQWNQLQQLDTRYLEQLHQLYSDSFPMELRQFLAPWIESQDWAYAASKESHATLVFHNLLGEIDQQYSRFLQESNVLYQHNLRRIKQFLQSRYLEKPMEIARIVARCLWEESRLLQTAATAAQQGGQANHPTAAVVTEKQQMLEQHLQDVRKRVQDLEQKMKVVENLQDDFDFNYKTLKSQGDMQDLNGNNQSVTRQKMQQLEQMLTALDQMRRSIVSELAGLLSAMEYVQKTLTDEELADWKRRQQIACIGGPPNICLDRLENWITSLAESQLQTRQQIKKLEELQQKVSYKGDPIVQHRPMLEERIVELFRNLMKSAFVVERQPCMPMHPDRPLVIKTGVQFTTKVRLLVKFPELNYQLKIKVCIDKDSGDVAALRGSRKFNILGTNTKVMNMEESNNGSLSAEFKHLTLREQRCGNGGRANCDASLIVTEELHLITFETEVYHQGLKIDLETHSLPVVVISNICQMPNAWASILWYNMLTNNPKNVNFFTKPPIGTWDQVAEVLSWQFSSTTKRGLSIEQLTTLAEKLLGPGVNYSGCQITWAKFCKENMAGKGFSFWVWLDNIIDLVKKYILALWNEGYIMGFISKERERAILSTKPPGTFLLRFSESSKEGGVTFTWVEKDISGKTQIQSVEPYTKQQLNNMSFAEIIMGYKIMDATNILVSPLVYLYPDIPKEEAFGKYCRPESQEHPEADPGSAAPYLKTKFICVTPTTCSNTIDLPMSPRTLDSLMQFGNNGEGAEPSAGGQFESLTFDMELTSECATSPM
Chain of Estrogen receptor (Homo sapiens) (P03372 whole entry, looked up, the tested form may be a part): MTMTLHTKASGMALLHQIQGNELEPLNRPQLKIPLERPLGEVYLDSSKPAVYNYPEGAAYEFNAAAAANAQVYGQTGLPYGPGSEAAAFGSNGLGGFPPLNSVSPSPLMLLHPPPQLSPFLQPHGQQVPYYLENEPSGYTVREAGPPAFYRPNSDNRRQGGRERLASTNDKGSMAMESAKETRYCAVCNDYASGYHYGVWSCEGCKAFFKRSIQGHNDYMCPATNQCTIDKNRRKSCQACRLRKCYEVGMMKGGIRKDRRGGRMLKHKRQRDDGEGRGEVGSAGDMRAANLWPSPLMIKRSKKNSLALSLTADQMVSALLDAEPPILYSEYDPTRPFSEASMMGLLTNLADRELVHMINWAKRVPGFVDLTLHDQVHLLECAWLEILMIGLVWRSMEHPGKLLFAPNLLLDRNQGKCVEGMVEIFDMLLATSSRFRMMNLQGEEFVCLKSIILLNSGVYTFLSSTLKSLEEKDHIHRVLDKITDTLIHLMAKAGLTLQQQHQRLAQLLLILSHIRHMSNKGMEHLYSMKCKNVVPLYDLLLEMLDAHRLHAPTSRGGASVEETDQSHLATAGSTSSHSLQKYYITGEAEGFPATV
Chain of Transcription factor Sp1 (Homo sapiens) (P08047 whole entry, looked up): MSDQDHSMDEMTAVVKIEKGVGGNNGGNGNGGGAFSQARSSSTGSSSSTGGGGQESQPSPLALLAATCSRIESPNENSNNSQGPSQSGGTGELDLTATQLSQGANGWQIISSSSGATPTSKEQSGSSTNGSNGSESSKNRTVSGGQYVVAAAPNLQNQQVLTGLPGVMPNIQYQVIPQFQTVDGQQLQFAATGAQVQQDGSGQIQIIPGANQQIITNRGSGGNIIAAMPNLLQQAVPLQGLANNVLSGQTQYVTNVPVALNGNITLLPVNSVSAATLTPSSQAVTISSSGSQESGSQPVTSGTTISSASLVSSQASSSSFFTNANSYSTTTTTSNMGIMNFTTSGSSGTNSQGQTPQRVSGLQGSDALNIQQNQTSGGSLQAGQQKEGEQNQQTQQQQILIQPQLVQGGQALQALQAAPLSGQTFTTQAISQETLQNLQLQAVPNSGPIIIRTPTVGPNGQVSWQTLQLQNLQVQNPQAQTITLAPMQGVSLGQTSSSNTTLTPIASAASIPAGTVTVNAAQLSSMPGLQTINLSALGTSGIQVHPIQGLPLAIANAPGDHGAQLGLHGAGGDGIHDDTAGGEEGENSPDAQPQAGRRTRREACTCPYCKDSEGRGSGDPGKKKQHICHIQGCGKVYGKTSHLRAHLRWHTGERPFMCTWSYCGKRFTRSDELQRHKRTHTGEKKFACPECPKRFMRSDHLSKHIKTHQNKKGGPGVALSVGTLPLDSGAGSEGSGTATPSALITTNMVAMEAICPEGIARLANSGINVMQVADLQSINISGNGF
Chain of Steroid hormone receptor ERR1 (Homo sapiens) (P11474 whole entry, looked up, the tested form may be a part): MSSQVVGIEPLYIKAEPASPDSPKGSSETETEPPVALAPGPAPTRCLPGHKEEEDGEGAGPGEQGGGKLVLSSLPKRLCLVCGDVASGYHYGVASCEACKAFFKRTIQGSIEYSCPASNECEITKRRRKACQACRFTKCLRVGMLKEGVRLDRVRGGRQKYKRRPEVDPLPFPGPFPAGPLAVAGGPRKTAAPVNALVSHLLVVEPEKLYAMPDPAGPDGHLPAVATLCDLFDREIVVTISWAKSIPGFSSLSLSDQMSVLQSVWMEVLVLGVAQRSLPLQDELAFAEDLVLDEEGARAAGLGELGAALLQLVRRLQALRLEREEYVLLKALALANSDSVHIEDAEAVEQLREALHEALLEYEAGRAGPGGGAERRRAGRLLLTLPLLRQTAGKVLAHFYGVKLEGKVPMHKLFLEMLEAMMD

For `NNC(=O)CCCCC(=O)NN`, the compound was classed as inactive in [1], in [2], in [3], in assay [4], in assay [5] and in assay [6]. Also, the compound was classed as inactive in [7], in [8], in assay [9], in assay [10], in [11] and in assay [12]. In addition, the result in assay [13], in assay [14] and in assay [15] was inactive.
In the case of `CC(C)(c1ccc(Oc2ccc(N)cc2)cc1)c1ccc(Oc2ccc(N)cc2)cc1`, the AC50 in assay [1] was 2.01 µM (active); in [11] it was 3.6 µM (active). Also, the compound was classed as inactive in assay [2], in assay [3], in assay [4], in [5], in assay [6] and in assay [7]. The compound was classed as inactive in assay [8], in [16], in [9], in assay [10], in assay [17] and in [13]. The compound was called inactive in assay [14] and in [15].
In the case of `COCC1CCC(CO)CC1` (stereo not given), the compound was called inactive in assay [1], in assay [2], in [3], in [4], in assay [5] and in assay [6]. Also, the result in [7], in assay [8], in [16], in assay [9], in [10] and in assay [11] was inactive. Moreover, the outcome in assay [17] and in assay [13] was inactive.
On to `CCCCCCCCCCCC(=O)NCCCN(C)C`, for which the AC50 in assay [1] was 5.26 µM (active); in assay [3] it was 21.3 µM (active); in assay [6], 8.13 µM (active); in assay [8], 18.9 µM (active); in [16], 17.5 µM (active); in assay [11] it was 18 µM (active). For the same compound, the AC50 in assay [13] is 19.1 µM (active). Besides, the compound was classed as inactive in [2], in assay [4], in [5], in assay [7], in [9] and in [10]. Also, the outcome in assay [17] and in assay [14] was inactive.
